From PubChem BioAssay
This is one part of a sample in which hits are shown more often than they occur.
HT1080 IDH1KD tx = kills HT-1080 cells with IDH1 knockdown; 360,000 tested, 2% active; HT-1080 IDH1 knockdown viability, ATP luminescence, 48 h; AID 686971; Potency, µM (top dose mostly 46.1 µM), for the others: at the top dose activity, negative = toxicity, most hits filed as cytotoxic;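 further: potency means the concentration at half of the fitted maximal effect; 0% = DMSO wells and -100% = cell-free medium wells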
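In this qHTS, HT-1080 cells depleted of IDH1 are exposed for 48 h at 37 °C to compound titrations. Toxicity is scored from CellTiter-Glo luminescence, with DMSO as full viability and medium alone as none.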
IL-1B inflam inh = inflammasome signaling inhibition, IL-1 beta readout; THP-1 LPS/ATP IL-1B secretion, AlphaLISA, 16 h; hits give low values; activity change, % at 57.5 µM; 360,000 tested, 4.7% active; AID 743279; in the data active means activity change below about -50%; inconclusive means mostly about -30% to -49%
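Secreted IL-1B measured by AlphaLISA bead assay after 16 h compound exposure of THP-1 cells; compounds (final up to 57.5 uM) added 1 h before LPS (250 ng/mL) and ATP (1.25 mM) stimulation; lower signal means less secretion.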
DT40 TDP1 CPT = growth inhibition of DT40 Tdp1-/-;hTDP1 cells with camptothecin (screen for TDP1 inhibitors). Potency, µM (highest dose often 46.2 µM), for the others: at the highest dose activity change, negative = growth inhibition, actives largely listed as inhibitors. 420,000 tested, 12% active. chicken DT40 Tdp1-/-;hTDP1 cells + 20 nM CPT, ATP luminescence, 48 h. AID 686979; further: potency means the concentration at half of the fitted maximal effect; nearly all actives have a fitted effect of over 55% in size
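Chicken DT40 Tdp1-/- cells stably complemented with human TDP1 were seeded at 400 cells/well in medium containing 20 nM camptothecin, exposed to pin-transferred compounds, and grown at 37 °C for at least 48 hr. Viability was read as ATP luminescence.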
TDP1 cell noCPT = qHTS for Inhibitors of human tyrosyl-DNA phosphodiesterase 1 (TDP1): qHTS in cells in absence of CPT; DT40 Tdp1-/- hTDP1 cells, no CPT, ATP luminescence, 48 h; AID 686978, 2013; Potency, µM (highest dose often 46.2 µM), without a hit: top-dose activity change, negative = growth inhibition, actives largely listed as inhibitors; 420,000 tested, 15% active; further: potency means the concentration at half of the fitted maximal effect; nearly all actives have a fitted effect of over 55% in size
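Cells were dispensed at 400 per well, compounds added by pin tool, plates incubated ≥48 hr at 37 °C, then CellTiter-Glo added for 30 min at room temperature before luminescence reading. Line: DT40 Tdp1-/- complemented with hTDP1; camptothecin omitted.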
HT1080NT lethal = kills 2HG-producing HT-1080-NT fibrosarcoma cells; Potency, µM (series often up to 46.1 µM), inactives show top-dose activity, negative = less viability, usual class: cytotoxic; HT-1080-NT fibrosarcoma viability, CellTiter-Glo ATP luminescence, 48 h; AID 686970; 360,000 tested, 1.6% active;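 further: NT is the 2HG producing partner of a matched IDH1 knockdown line; potency means the concentration at half of the fitted maximal effect; 0% = DMSO-treated cells and -100% = media-only wells without cells; nearly all actives have a fitted effect of over 55% in size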
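Read-out is CellTiter-Glo luminescence after 10 minutes at room temperature, following 48 hours' compound treatment of HT-1080-NT cells (750 cells/well, RPMI, 5% FBS, 37 degrees C).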
ALOX12 inh = blocks human arachidonate 12S-lipoxygenase. purified 12hLO, xylenol orange hydroperoxide absorbance. Potency, µM (highest dose often 108 µM), inactives show at the top dose activity change, negative = inhibition, usual class: inhibitors. 580,000 tested, 1.1% active; further: potency means the concentration at half of the fitted maximal effect
Target sequence (P18054 whole entry, looked up): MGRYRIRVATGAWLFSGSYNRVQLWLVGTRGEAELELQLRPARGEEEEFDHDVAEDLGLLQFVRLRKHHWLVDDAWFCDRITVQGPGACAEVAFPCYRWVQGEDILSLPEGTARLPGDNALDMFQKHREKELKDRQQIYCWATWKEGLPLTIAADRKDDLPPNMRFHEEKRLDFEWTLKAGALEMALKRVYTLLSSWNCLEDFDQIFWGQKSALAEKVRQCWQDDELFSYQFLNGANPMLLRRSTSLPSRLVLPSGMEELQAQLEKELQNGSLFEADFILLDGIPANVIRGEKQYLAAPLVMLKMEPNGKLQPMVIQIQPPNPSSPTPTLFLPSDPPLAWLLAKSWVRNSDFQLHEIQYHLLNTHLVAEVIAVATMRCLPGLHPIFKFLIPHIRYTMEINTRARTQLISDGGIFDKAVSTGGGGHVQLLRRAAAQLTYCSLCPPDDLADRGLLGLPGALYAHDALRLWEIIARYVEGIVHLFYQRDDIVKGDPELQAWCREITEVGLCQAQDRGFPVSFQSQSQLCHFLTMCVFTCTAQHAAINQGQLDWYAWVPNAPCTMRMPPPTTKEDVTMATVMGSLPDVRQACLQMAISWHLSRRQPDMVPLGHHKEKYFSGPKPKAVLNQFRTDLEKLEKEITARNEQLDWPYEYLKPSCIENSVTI
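Purified human 12hLO at 150 nM in 25 mM Hepes, 0.01% Triton X-100, pH 7.0, preincubated 15 min at room temperature with compound. Reaction started with 40 uM arachidonic acid, 30 min at room temperature. Hydroperoxide measured by Fe-xylenol orange, 573/405 nm absorbance ratio.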
* marks the source's active call; other numbers are inactive results; u = inconclusive; x = not tested or not shown; [ ] = remark or other dose. Unless noted, the call rests on the fitted dose curve; in most records, active means well fitted curve in the direction sought with a large enough effect; inconclusive means small, poorly fitted or top-dose-only effect, or another doubt; inactive means no such curve, though single readings can be large; an effect the other way counts as inactive or inconclusive. Unless noted, on the % scale 0 is the no-effect control and ±100 the full control effect.

SMILES	HT1080 IDH1KD tx	IL-1B inflam inh	DT40 TDP1 CPT	TDP1 cell noCPT	HT1080NT lethal	ALOX12 inh
Cn1c(=O)c2c(nc(NCc3ccco3)n2C/C=C/c2ccccc2)n(C)c1=O	-25.5%	-62.1*	1.46µM*	0.651µM*	-28.9%	-12.7%
CCOc1ccc(N2C(N)=NC(N)=NC2(C)C)cc1	10.3µM*	12.9	u	6.51µM*	u	0.0%
CN(C)S(=O)(=O)c1ccc(Cl)c(C(=O)Nc2cccc([N+](=O)[O-])c2)c1	-15.8%	-25.2	18.4µM*	20.6µM*	-21.8%	-1.3%
COc1cc2cncnc2cc1OCCCCC(N)=O	18.3%	x	1.7%	1.0%	0.3%	x
Clc1ccc2c(c1)C1CC2CCN1Cc1ccccc1 (stereo not given)	6.2%	29.2	-5.5%	-14.1%	13.0%	3.1%
COc1ccc(C(=O)N2CCC3(CC2)CCN(c2cccc(-c4ccccc4)c2)CC3)cc1	x	x	0.116µM*	0.231µM*	x	-12.9%[57.4 µM]
C(=C\c1ccccc1)/CN1CCN(C(c2nnnn2C2CCCCC2)C2CC2)CC1 (stereo not given)	u	-5.4	u	16.4µM*	u	-16.6%
NS(=O)(=O)c1ccc(CNc2ncnc3sccc23)cc1	-12.5%	11.1	u	u	-14.8%	-0.1%
CCOc1ccc(NC(=O)c2nn(CC(C)C)c(=O)c3ccccc23)cc1S(=O)(=O)N1CCCC1	x	x	x	x	x	-99.9%
CS(=O)(=O)c1ccc(OC[C@H]2C[C@@H](NC(=O)Nc3ccccc3)[C@H](O)[C@@H]2O)cc1	x	x	x	x	x	43.6%[176 µM]
COc1ccc(/C=C/c2nc3ccccc3n2Cc2ccc(OC)c(OC)c2)cc1	-16.7%	-53.6*	u	u	-26.9%	-2.7%
O=C(CSCc1cnn(-c2ccccc2)c1-n1cccc1)NCc1cccnc1	-3.2%	-22.1	u	u	-2.4%	-6.2%
CC1=C/C(=N\NC(=O)C2CC2)CC1	x	x	x	x	x	-19.1%
O=C(NCc1ccccc1)C1CCC(=O)N1C1CCN(C(=O)c2ccccc2F)CC1 (stereo not given)	x	x	x	x	x	52.7%
C#CCn1c(S(=O)(=O)Cc2ccc(F)cc2)nc(-c2ccccc2)c1-c1ccccc1	1.41µM*	u	14.6µM*	10.3µM*	u	-4.2%
Oc1ccccc1CNC[C@H]1O[C@H](Cc2cc(CN3CCN(c4ccccc4)CC3)on2)CC[C@@H]1O	x	x	x	x	x	14.9%
O=C(N/N=C/c1cccc(O)c1)c1cc(C2CC2)nc2ccccc12	u	49.4	u	u	-29.3%	-7.5%
Cc1cc(-c2ccnc(-n3ncc(C(=O)NCC4COCCO4)c3C)n2)c(C)s1 (stereo not given)	x	x	u	4.11µM*	x	11.2%
CC(CNC(C)(C)CO)c1ccccc1 (stereo not given)	x	x	x	x	x	-0.7%
CC1(C)N=C(N)N=C(N)N1c1cccc(C#N)c1	0.231µM*	25.5	u	1.03µM*	u	-0.5%
COCCCNC(=O)CC1CCCC1	x	x	x	x	x	0.6%
O=C(Nc1ccc(O)cc1)c1cccc(Oc2ccc([N+](=O)[O-])cc2)c1	u	-67.6*	u	18.4µM*	u	-46.3%
Oc1ccc(C2C(c3ccccc3)=NN=C(c3ccccc3F)N2O)c(O)c1 (stereo not given)	-3.0%	-15.5	5.0%	-9.7%	-3.1%	-26.9%
CC(C)N1CCc2c(sc(NC(=O)c3cc(-c4cccs4)nc4ccccc34)c2C(N)=O)C1	u	-21.0	18.4µM*	9.2µM*	u	x
Cc1ccc(Cc2c(C3CCCCC3)nc3ccc(C)cn23)cc1	u	-52.4*	18.4µM*	18.4µM*	u	u
SMILES	HT1080 IDH1KD tx	IL-1B inflam inh	DT40 TDP1 CPT	TDP1 cell noCPT	HT1080NT lethal	ALOX12 inh
CCn1c2ccccc2c2cc(NC(=O)CSc3nnc(-c4ccccc4)o3)ccc21	20.6µM*	u	9.2µM*	20.6µM*	u	5.4%
COCc1cc(C[C@H]2CNCC[C@H]2CC(=O)NCc2cccs2)no1	x	x	x	x	x	9.0%[176 µM]
COC(=O)c1cc(CSc2nnc(-c3ccccc3)c(-c3ccccc3)n2)oc1C	-10.2%	-16.2	23.1µM*	20.6µM*	-8.6%	445.1%
CCCCOc1ccc(CSCCN=C(N)N)cc1	25.9µM*	-80.6*	u	4.61µM*	u	-18.0%
CCOc1ncccc1C(=O)NNC(=O)c1ccc(NS(=O)(=O)c2cccs2)cc1	-10.3%	5.5	0.9%	0.0%	-2.1%	-13.5%
CCOC(=O)[C@]12CCC=C1N(Cc1ccco1)C(=O)[C@H](CC(=O)NCC13CC4CC(CC(C4)C1)C3)C2	u	-12.0	u	u	u	0.0%
CC(Sc1nnc(NC2CCCCC2)s1)C(=O)Nc1ccc2c(c1)C(=O)c1ccccc1C2=O (stereo not given)	-8.1%	-3.2	u	20.6µM*	-14.4%	-13.2%
COc1ccc(O)c(CN2CCC3(CC2)c2ccccc2[C@@H](NC(=O)c2cccc(F)c2)[C@@H]3OC)c1	x	x	-6.1%[9.04 µM]	16.4µM*	x	u
S=C(NCCc1ccccn1)Nc1ccc(Cl)cc1	17.9%	-2.2	18.4µM*	18.4µM*	13.4%	-18.7%
CC[C@]1(O)C[C@@H]2CN(CCc3c([nH]c4ccccc34)[C@@](C(=O)OC)(c3cc4c(cc3OC)N(C)C3[C@]45CCN4CC=C[C@](CC)(C45)[C@@H](OC(C)=O)[C@]3(O)C(=O)OC)C2)C1 (stereo not given in full)	x	x	0.0252µM*	0.0159µM*	x	6.6%[57.4 µM]
CC(Oc1ccc2ccc(=O)oc2c1)C(=O)Nc1ccc(F)c(F)c1 (stereo not given)	x	x	x	x	x	-24.7%
Cc1ccc(-c2noc(CCC(=O)NCCCN3CCN(c4cccc(Cl)c4)CC3)n2)cc1	u	-67.5*	11.6µM*	8.2µM*	u	u
Cc1cccc(C)c1-n1nnnc1C(c1ccccc1)N1CCN(C/C=C/c2ccccc2)CC1 (stereo not given)	u	21.6	20.6µM*	16.4µM*	u	-8.5%
CCOC(=O)C1(C)CCCCCN1C(=O)c1ccc(OC)cc1 (stereo not given)	2.4%	59.3	16.4µM*	u	23.1%	-9.0%
O=C(N/N=C/c1cccc([N+](=O)[O-])c1)c1cc2c(ccc3ccccc32)o1	11.7%	-7.8	-27.7%	u	25.6%	-21.6%
COc1cccc(Nc2ncnc3c2cnn3-c2ccccc2)c1	x	x	x	x	x	7.7%
CC(=O)CSc1nc2ccc(Nc3nc(N4CCOCC4)nc(N4CCOCC4)n3)cc2s1	u	-13.4	u	u	-20.7%	3.9%
COc1ccccc1C(=O)Nc1ccc2nc(SCCOc3ccccc3C)sc2c1	x	x	16.4µM*	18.4µM*	x	-18.3%
